Screening results (PubChem BioAssay)
A selection: hits, their analogues and other compounds. The true share with any hit is near 3.4%.
MITF primary: blocks human microphthalmia-associated transcription factor; AlphaScreen MITF homodimerization, bead proximity signal; inhibition, % at 2.6 µM; 0.91% of 650,000 active; O75030; AID 1259374; in the data active = inhibition above about 50%;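 also: 0% = vehicle wells with protein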
FBW7 activator: activators of human E3 ligase FBW7. normalized activity (activation), % at 26.1 µM. AlphaScreen FBW7–phospho-cyclin E peptide binding, activator screen. 0.13% of 650,000 active. AID 1259310. Q969H0; in the data active = normalized activity above about 1.9%;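 also: purified mutant Fbw7 with reduced substrate affinity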
GPR151 activ: activators of human GPR151 | PathHunter beta-arrestin GPR151 cells, luminescence | activation, % at 11.2 µM | Q8TDV0 | 1% of 650,000 active | AID 1508602; in the data active = activation above about 4.9%;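 also: 0% = median of compound wells and 100% = cells with positive control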
TEAD-YAP block: TEAD-YAP interaction inhibition; inhibition, % at 9.12 µM; 1.4% of 640,000 active; HEK-TIYL cells, TEAD-Gal4/YAP UAS-luciferase luminescence; AID 1259422; in the data active = inhibition above about 32%;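 also: 0% = median of test compound wells and 100% = reference inhibitor wells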
GPR151 conf act: human GPR151 activation, confirmation screen. activation, % at 11.2 µM. GPR151 PathHunter beta-arrestin cells, luminescence, 90 min; % of EA-reagent control over plate median. 6,700 tested, under 10 active. shares compounds with GPR151 activ. AID 1508609;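 active = mean percent activation across replicates above the confirmation screen cutoff of 4.91%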
GPR119 ag: activates human GPR119 in a GPR151 counter-screen. activation, % at 11.2 µM. 0.3% of 6,700 active. GPR119 PathHunter beta-arrestin cells, luminescence, 90 min; 0 = compound-well median, 100 = enzyme-acceptor control. shares compounds with GPR151 activ;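 active = mean percent activation in the counterscreen above 29.09%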;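 also: counterscreen on off-target GPR119 to flag nonselective hits from the GPR151 activator screen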
Target sequence (Q8TDV5 whole entry, looked up): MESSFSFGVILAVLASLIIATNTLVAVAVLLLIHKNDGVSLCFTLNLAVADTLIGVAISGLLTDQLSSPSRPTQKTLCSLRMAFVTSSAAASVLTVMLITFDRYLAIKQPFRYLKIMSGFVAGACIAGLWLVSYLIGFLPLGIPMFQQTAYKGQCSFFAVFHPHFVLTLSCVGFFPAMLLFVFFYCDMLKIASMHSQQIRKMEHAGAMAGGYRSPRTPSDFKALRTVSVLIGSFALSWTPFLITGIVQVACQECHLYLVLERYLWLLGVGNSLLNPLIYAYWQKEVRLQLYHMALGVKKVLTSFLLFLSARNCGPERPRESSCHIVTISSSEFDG
An asterisk follows results filed as active; . = no result given; ! = not active in a repeat.

SMILES | MITF primary | FBW7 activator | GPR151 activ | TEAD-YAP block | GPR151 conf act | GPR119 ag
CC(NC(=O)C1CC1)C(c1cccs1)N1CCN(c2ccccc2)CC1 (stereo unspecified) | 10 | 0 | 5.7* | 2 | 1 | 8
COc1ccc(CCNc2nc(-c3ccc(OC)nc3)nc3nc[nH]c23)cc1 | 15 | 0 | 0 | 20 | . | .
COCCOC(=O)c1c(C)oc2ccc(OCC#N)cc12 | 4 | 0 | 11* | -11 | -1 | -7
CC(C)C[C@H]1C(=O)N2CCN(Cc3cnn(-c4ccccc4Cl)c3)C[C@@H]2C(=O)N1C | -5 | 0 | 5.8* | -16 | 0 | 4
CCOc1ccc(NC(=O)C2CC(=O)N(CC)C(=Nc3ccc(C)c(C)c3)S2)cc1 (stereo unspecified) | -3 | 0 | 0 | 12 | . | .
COC(=O)c1ccc(C(=O)Nc2cc(C)on2)cc1 | -10 | 0 | -5 | -38 | . | .
COc1cccc2cc(C(=O)Nc3ccccc3[N+](=O)[O-])c(=O)oc12 | 11 | 0 | 13* | -17 | 0 | 13
Cc1cccc(C)c1NC(=O)CSc1ncn[nH]1 | -17 | 0 | 2 | -9 | . | .
CCc1cccc(C)c1NC(=O)CSc1ncn[nH]1 | 18 | 0 | 7.4* | 4 | 0 | -6
CC(C)Oc1cc(S(=O)(=O)N2CCCCC2)ccc1N | 6 | 0 | 9.9* | 1 | -1 | -16
CCc1ccc(-n2c(C)nc3cc(C(=O)NCCc4ccc(OC)c(OC)c4)ccc32)cc1 | -5 | 0 | 5.1* | 8 | -1 | -10
CC(=O)Nc1ccc(C(C(F)(F)F)(C(F)(F)F)C(F)(F)F)cc1[N+](=O)[O-] | 3 | 0 | 5.0* | -8 | 0 | -5
Cc1cc(CNC2CCN(Cc3ccccc3)CC2)c(C)n1CC(C)C | 49 | 0 | 6.8* | -2 | 1 | 13
CC(C)c1ccc(-n2cc(-c3ccc(C(=O)N4CCCC4)cn3)cn2)cc1 | 8 | 0 | 6.2* | 19 | 0 | 7
CCOc1ccccc1NC(=O)C1=C(C)NC(=S)NC1c1ccc(N(C)C)cc1 (stereo unspecified) | 2 | 0 | -2 | 0 | . | .
NC(=O)CSc1cn(CCNC(=O)c2ccccc2F)c2ccccc12 | 2 | 0 | 1 | 5 | . | .
COc1cccc(NS(=O)(=O)c2cc(C(=O)N3CCCC3)ccc2NCCc2ccc(OC)c(OC)c2)c1 | 8 | 0 | 0 | 4 | . | .
Cc1nc(N2CCN(C)CC2)c2c(C)c(C(=O)Nc3ccc(Oc4ccccc4)cc3)sc2n1 | 8 | 0 | 0 | 2 | . | .
CCN(CC)C(=O)Cn1cnc2sc(C(=O)N3CCN(c4cccc(Cl)c4)CC3)c(C)c2c1=O | -11 | 0 | 0 | 4 | . | .
N#Cc1ccc(NC(=O)CCCc2ccccc2)cc1 | 8 | 0 | 5.1* | -81 | 0 | -8
NC(=O)COc1ccc(/C=N/NC(=O)c2ccc(CN3CCOCC3)cc2)cc1 | 6 | 0 | 5.7* | 2 | 0 | 6
CCC(C(=O)OC)n1cnc2scc(-c3cccc([N+](=O)[O-])c3)c2c1=O (stereo unspecified) | 1 | 0 | 15* | -11 | 1 | 8
Nc1ccccc1C(=O)N/N=C/c1ccc([N+](=O)[O-])cc1 | 0 | 0 | 0 | -40 | . | .
O=C(Nc1sc2c(c1C(=O)NCc1ccco1)CCC2)c1ccccc1[N+](=O)[O-] | -8 | 0 | 1 | 7 | . | .
COc1ccc(-n2c(O)c(C=NCc3ccc(F)cc3)c(=O)[nH]c2=O)cc1 | 18 | 0 | 7.1* | 5 | -1 | -5
SMILES | MITF primary | FBW7 activator | GPR151 activ | TEAD-YAP block | GPR151 conf act | GPR119 ag
O=C(c1ccc(C(=O)n2nnc3ccccc32)cc1)n1nnc2ccccc21 | 3 | 0 | -1 | -8 | . | .
CCCCSc1nnc2c(n1)OC(c1ccccc1OC)Nc1ccccc1-2 (stereo unspecified) | 0 | 0 | -2 | -9 | . | .
O=C(C1CCN(S(=O)(=O)c2ccc(F)cc2)CC1)N1CCCCC1 | -8 | 0 | 0 | 7 | . | .
Cc1ccc(-c2csc3ncc(C(=O)NC4CCC4)c(=O)n23)cc1 | 8 | 1 | 1 | -3 | . | .
COc1cc(NC(=O)CSc2nnnn2C)cc(OC)c1 | -3 | 0 | 5.1* | 6 | 0 | -3
Cc1cc(N2CCCC2)nc2ccc(NC(=S)NCCN3CCOCC3)cc12 | -6 | 0 | -1 | -6 | . | .
Cc1cc2nccc(NC(=O)c3c(F)cccc3F)n2n1 | -2 | 0 | 0 | 10 | . | .
COC(=O)c1ccc(OCc2cccc(F)c2)c(OC)c1 | 7 | 1 | 5.9* | -30 | -1 | -10
CN(C)c1ccc(/C=C2\N=C(c3ccccc3F)N(c3ccc(Br)cc3)C2=O)cc1 | 0 | 0 | -1 | -5 | . | .
COc1ccccc1N1CCN(C2CCCN(Cc3ccc4nonc4c3)C2)CC1 (stereo unspecified) | 0 | 0 | 8.0* | 14 | 1 | -4
Cc1cnc(Cl)nc1NCc1ccccc1 | 5 | 0 | 5.6* | -10 | 0 | 3
COc1ccc(NC(=O)COc2cccc(C)c2C)cc1 | 3 | 0 | 7.5* | -19 | 0 | 14
COc1ccc(-n2nnnc2SCC(=O)Nc2ccc(NC(C)=O)cc2)cc1OC | -1 | 0 | 2 | 7 | . | .
CCOC(CCn1c(SC(CC)C(=O)NCc2cccnc2)nc2ccccc2c1=O)OCC (stereo unspecified) | -7 | 0 | 7.0* | 3 | -2 | -18
N#Cc1ccc(/C=C(\C(=O)C(=O)O)c2ccc3ccccc3n2)cc1 | 22 | 1 | -4 | -30 | . | .
CCCNC(=O)c1cc(-c2ccc(Br)cc2)on1 | -19 | 0 | -1 | -50 | . | .
COc1ccc(N(CC(=O)NC(C)C)S(=O)(=O)c2ccccc2)c(OC)c1 | 7 | 0 | 0 | 3 | . | .
CCSC1=C(C#N)C(c2ccc(O)cc2)CC(=O)N1 (stereo unspecified) | -1 | 0 | 6.2* | -4 | 0 | 1
CC1(Cc2ccc(S(C)(=O)=O)cc2)C(=O)Nc2ccc(-c3cccnc3)cc21 (stereo unspecified) | 45 | 1 | 0 | 19 | . | .
O=C(CN1CCC(O)CC1)N1c2ccccc2Sc2ccc(C(F)(F)F)cc21 | -3 | 0 | 8.4* | -16 | -1 | -8
CCN(CC)CCOC(=O)c1ccc(NC(=O)CNC(=O)C2CCCCC2)cc1 | 10 | 0 | 5.9* | 10 | 0 | -8
O=C(c1cnsn1)N1CCOc2ccc(C(O)CCc3ccccc3)cc2C1 (stereo unspecified) | -3 | 0 | 5.3* | -9 | 0 | 1
COc1ccc(C(=O)Nc2ccnn2C2CCN(Cc3ccon3)CC2)cc1 | 2 | 0 | -1 | 14 | . | .
CC(NCc1ccc2c(c1)OCO2)C12CC3CC(CC(C3)C1)C2 (stereo unspecified) | 2 | 0 | -1 | -5 | . | .
Cc1cc(N2CCCCC2)nc2ccc(NC(=O)c3cccc([N+](=O)[O-])c3)cc12 | 2 | 0 | 17* | 7 | 1 | 10
